Assay results published in ChEMBL document CHEMBL1961873, “Compounds: GSK PKIS; Assays: Nanosyn kinase panel” (2012).

What was measured:
[1] = target: Mitogen-activated protein kinase 3 (Homo sapiens) (UniProt P27361); conditions: at 1 µM;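 note: values are mean percent inhibition of MAPK3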
[2] = target: SRSF protein kinase 3 (Homo sapiens) (UniProt Q9UPE1); conditions: at 0.1 µM
[3] = target: SRSF protein kinase 3 (Homo sapiens) (UniProt Q9UPE1); conditions: at 1 µM
[4] = target: Mitogen-activated protein kinase 14 (Homo sapiens) (UniProt Q16539); conditions: at 0.1 µM
Sequence of Mitogen-activated protein kinase 14 (Homo sapiens) (Q16539 whole entry): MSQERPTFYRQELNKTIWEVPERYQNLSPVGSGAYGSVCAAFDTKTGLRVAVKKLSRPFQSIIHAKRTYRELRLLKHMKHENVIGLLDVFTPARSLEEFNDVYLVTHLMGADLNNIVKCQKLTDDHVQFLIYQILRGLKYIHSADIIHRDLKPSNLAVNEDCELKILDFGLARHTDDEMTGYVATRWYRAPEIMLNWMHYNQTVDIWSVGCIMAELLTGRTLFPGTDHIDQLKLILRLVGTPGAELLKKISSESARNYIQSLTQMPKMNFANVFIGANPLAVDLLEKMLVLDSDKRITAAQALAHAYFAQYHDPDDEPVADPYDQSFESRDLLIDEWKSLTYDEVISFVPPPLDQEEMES

[5] = target: Mitogen-activated protein kinase 14 (Homo sapiens) (UniProt Q16539); conditions: at 1 µM
[6] = target: Mitogen-activated protein kinase 11 (Homo sapiens) (UniProt Q15759); conditions: at 0.1 µM
Sequence of Mitogen-activated protein kinase 11 (Homo sapiens) (Q15759 whole entry): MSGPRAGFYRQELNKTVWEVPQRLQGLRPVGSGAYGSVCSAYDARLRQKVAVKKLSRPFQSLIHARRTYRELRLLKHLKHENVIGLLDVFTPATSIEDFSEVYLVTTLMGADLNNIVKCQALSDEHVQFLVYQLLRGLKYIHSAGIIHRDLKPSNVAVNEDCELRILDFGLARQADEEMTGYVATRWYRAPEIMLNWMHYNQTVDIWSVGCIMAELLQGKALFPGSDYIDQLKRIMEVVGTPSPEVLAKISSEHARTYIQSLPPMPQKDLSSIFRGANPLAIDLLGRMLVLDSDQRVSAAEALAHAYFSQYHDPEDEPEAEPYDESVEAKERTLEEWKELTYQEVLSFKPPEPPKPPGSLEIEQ

[7] = target: Mitogen-activated protein kinase 11 (Homo sapiens) (UniProt Q15759); conditions: at 1 µM
[8] = target: T1, Mitogen-activated protein kinase 13 (Homo sapiens) (UniProt O15264); conditions: at 0.1 µM
T1 sequence (whole entry): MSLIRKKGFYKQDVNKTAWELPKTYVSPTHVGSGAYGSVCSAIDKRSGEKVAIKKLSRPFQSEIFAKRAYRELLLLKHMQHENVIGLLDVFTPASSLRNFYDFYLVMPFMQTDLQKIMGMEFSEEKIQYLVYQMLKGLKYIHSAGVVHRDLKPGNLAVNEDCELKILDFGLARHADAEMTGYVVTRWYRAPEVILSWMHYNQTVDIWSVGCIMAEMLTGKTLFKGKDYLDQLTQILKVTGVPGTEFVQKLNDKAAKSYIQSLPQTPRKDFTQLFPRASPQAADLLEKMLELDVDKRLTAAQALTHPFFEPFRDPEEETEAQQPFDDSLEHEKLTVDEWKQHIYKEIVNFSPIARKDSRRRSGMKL

[9] = target: T1, Mitogen-activated protein kinase 13 (Homo sapiens); conditions: at 1 µM
[10] = target: T2, Mitogen-activated protein kinase 12 (Homo sapiens) (UniProt P53778); conditions: at 0.1 µM
T2 sequence (whole entry): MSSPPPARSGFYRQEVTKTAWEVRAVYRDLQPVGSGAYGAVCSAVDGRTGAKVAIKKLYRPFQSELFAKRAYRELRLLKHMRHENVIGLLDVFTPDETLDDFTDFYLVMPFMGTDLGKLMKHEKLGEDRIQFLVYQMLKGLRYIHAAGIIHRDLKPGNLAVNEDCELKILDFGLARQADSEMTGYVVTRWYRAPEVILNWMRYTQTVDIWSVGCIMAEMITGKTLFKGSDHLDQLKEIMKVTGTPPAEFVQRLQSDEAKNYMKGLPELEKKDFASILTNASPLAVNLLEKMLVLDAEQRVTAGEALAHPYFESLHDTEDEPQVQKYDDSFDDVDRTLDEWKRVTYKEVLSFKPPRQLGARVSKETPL

[11] = target: T2, Mitogen-activated protein kinase 12 (Homo sapiens); conditions: at 1 µM
[12] = target: SRSF protein kinase 1 (Homo sapiens) (UniProt Q96SB4); conditions: at 0.1 µM
Sequence of SRSF protein kinase 1 (Homo sapiens) (Q96SB4 whole entry, canonical isoform): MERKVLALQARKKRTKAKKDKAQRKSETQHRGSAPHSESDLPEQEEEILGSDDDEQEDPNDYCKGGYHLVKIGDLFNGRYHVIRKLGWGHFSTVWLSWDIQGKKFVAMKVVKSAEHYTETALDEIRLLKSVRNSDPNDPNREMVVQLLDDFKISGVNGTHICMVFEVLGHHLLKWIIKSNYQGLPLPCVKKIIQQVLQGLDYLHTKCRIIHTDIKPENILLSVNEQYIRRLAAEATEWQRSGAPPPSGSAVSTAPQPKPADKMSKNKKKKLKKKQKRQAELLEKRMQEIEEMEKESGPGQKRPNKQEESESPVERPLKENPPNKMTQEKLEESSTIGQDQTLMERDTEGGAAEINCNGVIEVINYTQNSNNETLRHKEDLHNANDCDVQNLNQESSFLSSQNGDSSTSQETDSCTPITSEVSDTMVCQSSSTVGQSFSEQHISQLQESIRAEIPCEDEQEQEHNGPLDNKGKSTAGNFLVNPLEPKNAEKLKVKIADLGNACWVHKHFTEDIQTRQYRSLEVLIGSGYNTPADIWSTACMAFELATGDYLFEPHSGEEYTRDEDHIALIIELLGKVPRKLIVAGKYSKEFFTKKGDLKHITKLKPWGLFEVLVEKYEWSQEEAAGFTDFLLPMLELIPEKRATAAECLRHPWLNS

[13] = target: SRSF protein kinase 1 (Homo sapiens) (UniProt Q96SB4); conditions: at 1 µM
[14] = target: Phosphatidylinositol 4,5-bisphosphate 3-kinase catalytic subunit alpha isoform (Homo sapiens) (UniProt P42336); conditions: at 0.1 µM
Sequence of Phosphatidylinositol 4,5-bisphosphate 3-kinase catalytic subunit alpha isoform (Homo sapiens) (P42336 whole entry, canonical isoform): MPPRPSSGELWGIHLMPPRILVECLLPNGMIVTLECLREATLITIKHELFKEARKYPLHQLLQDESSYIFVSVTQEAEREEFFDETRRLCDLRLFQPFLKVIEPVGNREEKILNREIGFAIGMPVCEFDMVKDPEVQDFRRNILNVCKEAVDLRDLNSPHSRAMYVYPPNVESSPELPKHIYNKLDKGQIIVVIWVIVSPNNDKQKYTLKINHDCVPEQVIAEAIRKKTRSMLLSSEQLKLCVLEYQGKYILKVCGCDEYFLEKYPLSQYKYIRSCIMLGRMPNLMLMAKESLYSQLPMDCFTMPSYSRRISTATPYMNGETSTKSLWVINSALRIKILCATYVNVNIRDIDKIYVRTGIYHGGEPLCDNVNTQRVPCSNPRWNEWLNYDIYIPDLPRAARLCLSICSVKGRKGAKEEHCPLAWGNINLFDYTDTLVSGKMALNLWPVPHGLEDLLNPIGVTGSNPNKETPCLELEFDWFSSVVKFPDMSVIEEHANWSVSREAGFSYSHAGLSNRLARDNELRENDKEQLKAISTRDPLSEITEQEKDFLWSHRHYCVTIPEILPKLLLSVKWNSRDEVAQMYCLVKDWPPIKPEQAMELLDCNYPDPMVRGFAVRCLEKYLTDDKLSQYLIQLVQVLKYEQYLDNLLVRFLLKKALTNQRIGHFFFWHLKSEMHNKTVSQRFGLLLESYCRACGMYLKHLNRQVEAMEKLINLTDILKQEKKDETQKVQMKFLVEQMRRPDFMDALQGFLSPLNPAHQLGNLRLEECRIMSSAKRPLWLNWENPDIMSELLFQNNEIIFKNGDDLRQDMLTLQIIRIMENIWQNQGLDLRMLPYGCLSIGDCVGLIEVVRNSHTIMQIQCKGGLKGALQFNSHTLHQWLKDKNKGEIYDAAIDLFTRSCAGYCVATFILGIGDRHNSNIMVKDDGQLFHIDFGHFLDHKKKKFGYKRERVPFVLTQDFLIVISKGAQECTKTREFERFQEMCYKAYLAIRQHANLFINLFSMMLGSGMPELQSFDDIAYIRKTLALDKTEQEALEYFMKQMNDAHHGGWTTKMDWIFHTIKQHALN

[15] = target: Phosphatidylinositol 4,5-bisphosphate 3-kinase catalytic subunit alpha isoform (Homo sapiens) (UniProt P42336); conditions: at 1 µM
[16] = target: T3, Phosphatidylinositol 4,5-bisphosphate 3-kinase catalytic subunit delta isoform (Homo sapiens) (UniProt O00329); conditions: at 0.1 µM
T3 sequence (whole entry): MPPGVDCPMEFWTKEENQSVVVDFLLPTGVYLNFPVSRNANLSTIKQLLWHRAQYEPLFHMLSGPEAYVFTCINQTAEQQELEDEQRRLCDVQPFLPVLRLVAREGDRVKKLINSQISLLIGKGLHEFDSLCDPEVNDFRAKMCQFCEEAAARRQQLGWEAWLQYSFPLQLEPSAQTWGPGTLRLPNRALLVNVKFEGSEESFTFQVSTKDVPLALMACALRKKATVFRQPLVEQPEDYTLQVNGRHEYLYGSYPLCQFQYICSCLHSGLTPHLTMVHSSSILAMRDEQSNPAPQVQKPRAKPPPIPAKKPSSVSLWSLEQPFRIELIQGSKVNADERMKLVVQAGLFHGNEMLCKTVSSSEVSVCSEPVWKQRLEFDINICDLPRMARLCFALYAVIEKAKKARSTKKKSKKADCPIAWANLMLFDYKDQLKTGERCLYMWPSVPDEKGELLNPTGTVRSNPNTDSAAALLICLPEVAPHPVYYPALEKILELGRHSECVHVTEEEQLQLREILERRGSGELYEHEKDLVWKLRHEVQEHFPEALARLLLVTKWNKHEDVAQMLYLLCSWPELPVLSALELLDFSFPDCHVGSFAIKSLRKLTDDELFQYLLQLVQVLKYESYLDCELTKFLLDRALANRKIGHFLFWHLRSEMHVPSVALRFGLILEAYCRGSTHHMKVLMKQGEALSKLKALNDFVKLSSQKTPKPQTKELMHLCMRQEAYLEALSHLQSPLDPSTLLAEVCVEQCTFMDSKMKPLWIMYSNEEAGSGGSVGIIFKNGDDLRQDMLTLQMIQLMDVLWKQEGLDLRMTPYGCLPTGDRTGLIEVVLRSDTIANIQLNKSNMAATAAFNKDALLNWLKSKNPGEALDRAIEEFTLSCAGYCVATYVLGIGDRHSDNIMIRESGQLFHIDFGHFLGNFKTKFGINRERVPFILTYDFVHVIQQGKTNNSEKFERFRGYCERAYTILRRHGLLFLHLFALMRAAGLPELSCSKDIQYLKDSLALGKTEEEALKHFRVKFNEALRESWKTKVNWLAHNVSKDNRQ

[17] = target: T3, Phosphatidylinositol 4,5-bisphosphate 3-kinase catalytic subunit delta isoform (Homo sapiens); conditions: at 1 µM
[18] = target: Phosphatidylinositol 4-kinase beta (Homo sapiens) (UniProt Q9UBF8); conditions: at 0.1 µM
Sequence of Phosphatidylinositol 4-kinase beta (Homo sapiens) (Q9UBF8 2-816 limits assumed): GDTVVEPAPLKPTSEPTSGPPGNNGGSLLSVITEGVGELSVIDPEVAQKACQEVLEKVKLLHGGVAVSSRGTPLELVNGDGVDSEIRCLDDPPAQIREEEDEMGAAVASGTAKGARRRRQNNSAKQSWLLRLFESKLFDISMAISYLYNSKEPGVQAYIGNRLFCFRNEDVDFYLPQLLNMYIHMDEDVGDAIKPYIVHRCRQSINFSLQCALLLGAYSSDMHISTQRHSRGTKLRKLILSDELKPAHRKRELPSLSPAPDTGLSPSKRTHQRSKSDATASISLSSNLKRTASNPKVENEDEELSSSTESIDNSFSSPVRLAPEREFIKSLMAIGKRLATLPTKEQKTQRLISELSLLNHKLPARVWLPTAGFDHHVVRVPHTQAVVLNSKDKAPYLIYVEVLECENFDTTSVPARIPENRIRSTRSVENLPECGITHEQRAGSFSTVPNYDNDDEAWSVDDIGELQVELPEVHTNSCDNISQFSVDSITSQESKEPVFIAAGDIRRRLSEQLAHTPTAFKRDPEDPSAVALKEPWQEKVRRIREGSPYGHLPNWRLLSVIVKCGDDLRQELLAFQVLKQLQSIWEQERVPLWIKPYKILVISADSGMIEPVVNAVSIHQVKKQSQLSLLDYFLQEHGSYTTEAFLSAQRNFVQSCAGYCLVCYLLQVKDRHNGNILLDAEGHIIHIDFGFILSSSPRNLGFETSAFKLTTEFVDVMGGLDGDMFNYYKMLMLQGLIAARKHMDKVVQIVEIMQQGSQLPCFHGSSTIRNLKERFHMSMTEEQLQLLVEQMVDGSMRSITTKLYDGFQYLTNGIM

[19] = target: Phosphatidylinositol 4-kinase beta (Homo sapiens) (UniProt Q9UBF8); conditions: at 1 µM
[20] = target: Sphingosine kinase 1 (Homo sapiens) (UniProt Q9NYA1); conditions: at 0.1 µM;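 note: mean percent inhibition of SPHK1 activity, measured within the GSK PKIS screening panel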
Sequence of Sphingosine kinase 1 (Homo sapiens) (Q9NYA1 whole entry): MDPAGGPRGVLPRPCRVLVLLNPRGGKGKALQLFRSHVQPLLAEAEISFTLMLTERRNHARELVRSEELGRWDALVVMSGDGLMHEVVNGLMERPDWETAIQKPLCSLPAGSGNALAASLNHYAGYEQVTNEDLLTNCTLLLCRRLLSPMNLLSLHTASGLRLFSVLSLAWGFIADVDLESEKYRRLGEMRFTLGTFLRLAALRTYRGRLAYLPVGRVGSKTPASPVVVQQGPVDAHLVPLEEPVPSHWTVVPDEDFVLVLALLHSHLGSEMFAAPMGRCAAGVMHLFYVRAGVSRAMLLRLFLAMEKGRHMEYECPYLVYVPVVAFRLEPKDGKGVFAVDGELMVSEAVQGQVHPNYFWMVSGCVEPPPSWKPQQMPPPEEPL

Sequence of SRSF protein kinase 3 (Homo sapiens) (Q9UPE1 whole entry): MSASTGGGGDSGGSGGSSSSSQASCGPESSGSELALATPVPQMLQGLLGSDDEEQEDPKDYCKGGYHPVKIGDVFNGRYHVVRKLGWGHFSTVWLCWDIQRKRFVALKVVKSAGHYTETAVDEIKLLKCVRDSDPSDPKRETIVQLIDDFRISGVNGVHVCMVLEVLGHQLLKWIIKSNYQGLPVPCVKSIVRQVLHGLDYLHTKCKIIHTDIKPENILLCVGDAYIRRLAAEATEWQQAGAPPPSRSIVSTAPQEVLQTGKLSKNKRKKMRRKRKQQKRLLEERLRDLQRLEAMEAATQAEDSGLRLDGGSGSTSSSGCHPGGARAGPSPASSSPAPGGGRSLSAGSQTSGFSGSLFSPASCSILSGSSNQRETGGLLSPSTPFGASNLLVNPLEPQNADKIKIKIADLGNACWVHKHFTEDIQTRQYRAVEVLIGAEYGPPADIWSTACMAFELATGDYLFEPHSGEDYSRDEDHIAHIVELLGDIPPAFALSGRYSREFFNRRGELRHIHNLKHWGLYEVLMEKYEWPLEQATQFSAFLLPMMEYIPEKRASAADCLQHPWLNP
Sequence of Mitogen-activated protein kinase 3 (Homo sapiens) (P27361 whole entry): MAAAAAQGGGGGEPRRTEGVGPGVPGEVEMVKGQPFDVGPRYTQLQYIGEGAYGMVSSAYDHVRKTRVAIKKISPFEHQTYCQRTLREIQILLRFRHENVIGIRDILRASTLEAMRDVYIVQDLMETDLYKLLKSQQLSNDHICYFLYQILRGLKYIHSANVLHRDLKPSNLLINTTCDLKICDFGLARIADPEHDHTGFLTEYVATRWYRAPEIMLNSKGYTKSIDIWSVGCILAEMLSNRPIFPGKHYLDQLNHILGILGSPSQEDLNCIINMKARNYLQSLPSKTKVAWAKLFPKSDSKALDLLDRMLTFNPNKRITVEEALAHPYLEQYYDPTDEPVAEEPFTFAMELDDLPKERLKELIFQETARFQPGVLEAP

Structure (SMILES)	inhibition [1] [%]	inhibition [2] [%]	inhibition [3] [%]	inhibition [4] [%]	inhibition [5] [%]	inhibition [6] [%]	inhibition [7] [%]	inhibition [8] [%]	inhibition [9] [%]	inhibition [10] [%]	inhibition [11] [%]	inhibition [12] [%]	inhibition [13] [%]	inhibition [14] [%]	inhibition [15] [%]	inhibition [16] [%]	inhibition [17] [%]	inhibition [18] [%]	inhibition [19] [%]	inhibition [20] [%]
CN(C)CCOc1ccc(-c2cc(-c3ccc4c(c3)CCC4=NO)c(-c3ccncc3)o2)cc1	1.25	-6.42	-1.92	-0.58	0.13	-0.55	1.57	-1.01	-2.49	-0.25	-0.32	-1.96	-0.37	-0.14	1.74	2.02	6.39	3.66	2.02	-0.35
COc1ccc2cc(-c3c(-c4ccncc4)nc(-c4ccc([S+](C)[O-])cc4C)n3C)ccc2c1 (configuration not stated)	0.97	-0.41	0.96	8.81	8.45	-1.91	9.09	0.73	-0.19	-2.44	-0.09	-0.31	-0.89	-2.02	-0.83	-2.38	-1.78	2.91	-0.88	-0.09
CCN(CC)Cc1ccc(Nc2nccc(-c3cnn4ncccc34)n2)cc1	7.61	-1.94	-0.22	6.95	13.1	3.23	4.99	4.71	9.25	3.65	6.9	-2.98	-1.36	3.82	11.4	6.31	40.2	-2.34	4.5	0.05
O=C(Nc1n[nH]c2cc(-c3ccccc3)ccc12)C1CC1	4.97	-0.47	-0.2	4.83	11.2	4.66	6.34	3.31	5.86	6.09	3.52	-1.71	-1.41	2.18	4.34	1.72	4.03	-5.9	0.66	-0.8
O=C1NC(=O)C(c2cccc(Cl)c2)=C1Nc1ccc(Cl)c(C(=O)O)c1	3.9	-2.79	0.44	1.44	4.72	3.66	4.6	1.21	0.67	5.9	1.67	-2.19	-1.47	3.63	1.55	1.72	-0.43	0.69	-0.07	0.25
c1ccc(-c2n[nH]cc2-c2ccnc(-c3ccc(OCCN4CCOCC4)cc3)c2)nc1	-2.62	2.38	0.78	3.12	28.9	-0.65	5.15	5.65	-0.43	3.09	0.29	2.99	-0.67	0.37	0.17	2.7	3.02	-0.93	-1.19	-5.06
C#Cc1cccc(Nc2ncnc3ccc(OCCCCNCCS(C)(=O)=O)cc23)c1	5.78	-1.8	-2.44	3.36	13.9	4.69	7.25	6.43	4.8	1.66	3.54	-1.38	-0.94	5	4.83	2.6	5.7	-2.49	-1.03	5.65
Nc1nccc(-c2c(-c3ccc(F)cc3)ncn2C2CCC(O)CC2)n1 (configuration not stated)	0	1.14	0.84	70.8	92.5	14.9	62.2	0.18	-2.89	-3.41	-0.94	1.95	4.67	16.6	3.18	3.72	7.23	-6.38	-0.81	0.34
NCc1ccc(-n2c(-c3nonc3N)nc3cnccc32)cc1	5.64	-0.85	-1.47	4.72	10	5.07	11	2.2	7.37	3.52	3.74	-2.56	-1.45	4.81	4.8	3.69	6.07	–	5.38	1.89
Fc1ccc(-c2ncn(C3CCNCC3)c2-c2ccnc(Oc3ccc(F)c(F)c3)n2)cc1	6.51	-3.83	-1.43	–	–	–	–	–	–	–	–	-3.26	-1.49	3.43	3.41	1.7	3.53	-1.47	1.86	1.28
NC(=O)c1cc(-c2ccc(F)cc2)cc(-c2ccncc2)c1N	3.05	-2.8	-1.27	6.13	8.6	2.26	5.45	2.57	3.93	4.51	3.29	-2.19	-2.78	3.84	22.8	2.48	4.83	-4.18	-2.52	-2.79
CCc1nccc2c1nc(-c1nonc1N)n2CC	1.77	-1.38	-1.65	3.67	–	2.18	1.56	-1.2	1.58	-1.3	3.91	-2.2	-4.41	-0.95	1.38	1.47	4.23	-3.69	1.82	0
COc1ccc2cc(-c3c(-c4ccncc4)nc(-c4ccc(S(C)(=O)=O)cc4C)n3C)ccc2c1	2.57	-1.96	-4.7	14.2	17.3	2.54	11	2.15	5.04	3.44	3.33	-2.04	-2.87	3.62	3.55	1.31	1.59	–	0.34	2.55
Cc1ccc(NC(=O)c2ccoc2)cc1-c1ccc(C(=O)NCC2CC2)cc1	2.32	-2.54	-1.92	–	–	27.8	61.2	2.82	0.81	2.37	1.97	-1.34	-0.85	2.81	3.57	1.77	2.51	1.89	-1.62	0
